In PubChem BioAssay (NCATS):
Inconclusive results are not listed. Activity calls are given as the source filed them. Calls come from the whole dose curve; as a rule, active = well fitted curve in the direction sought with a large enough effect; inconclusive = small, poorly fitted or top-dose-only effect, or another doubt; inactive = no such curve, though single readings can be large; an effect the other way counts as inactive or inconclusive.

Assays:
[1] = target: Calcium and integrin-binding protein 1 (Homo sapiens) (UniProt Q99828); assay: Primary qHTS for Identification of Calcium Integrin Binding Protein 1 (CIB1) Competitor (AID 1508620);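 note: GST tagged CIB1 binding a fluorescein labelled alphaIIb integrin peptide tracer; top concentration of the series differs between compounds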
How it was run: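 Fluorescence polarization competition: GST-tagged CIB1 (1 uM final) preincubated with compound 15 min at room temperature, then FITC-labelled alphaIIb peptide (100 nM final) added. After 15 min at room temperature, polarization read at Ex 480/Em 540.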

[2] = Primary qHTS for inhibitors of nuclear receptor binding SET domain protein 2 (NSD2) in an isogenic RCH-ACV NSD2 p.E1099K mutant (9B) (AID 1645876); note: nearly all actives have a fitted effect of over 70% in size
[3] = Primary qHTS for inhibitors of nuclear receptor binding SET domain protein 2 (NSD2) in an RCH-ACV wild type WT cells (2C) (AID 1645877); note: nearly all actives have a fitted effect of over 70% in size
% is set by controls: 0 for no effect and ±100 for the full control effect.

Chain of Calcium and integrin-binding protein 1 (Homo sapiens) (Q99828 whole entry, looked up): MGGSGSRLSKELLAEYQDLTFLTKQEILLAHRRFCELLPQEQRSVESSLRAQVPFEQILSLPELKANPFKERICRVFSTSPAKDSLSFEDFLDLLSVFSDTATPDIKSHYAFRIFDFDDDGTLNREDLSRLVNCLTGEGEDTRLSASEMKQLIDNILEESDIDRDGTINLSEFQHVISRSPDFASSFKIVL

CC(=O)O[C@@H]1[C@H](OC(C)=O)C[C@@]2(C)C(CC[C@@H](C)[C@]23Cc2c(O)cc4c(c2O3)CN([C@@H](CCC(=O)O)C(=O)O)C4=O)C1(C)C (some centres not stated)
inactive: Potency [1] | Potency [2] | Potency [3]

C=C(C)C(O)COc1ccc(CC(=O)O)cc1 (configuration not stated)
inactive: Potency [1] | Potency [2] | Potency [3]

C/C(=C\C(=O)C[C@@]12C(=O)O[C@]3(C)CC[C@H]1C[C@H]23)C(N)=O
inactive: Potency [1] | Potency [2] | Potency [3]

C=C(C)[C@@H]1CC[C@]2(CO)CC[C@]3(C)[C@H](CC[C@@H]4[C@@]5(C)CC[C@H](O)C(C)(C)[C@@H]5CC[C@]43C)[C@@H]12
inactive: Potency [1] | Potency [2] | Potency [3]

CC1(C)CC2C(O)C3=C(CC(C)(O)C2C1)C(=O)OC3 (configuration not stated)
inactive: Potency [1] | Potency [2] | Potency [3]

COC(=O)C1=CO[C@@H](O[C@@H]2O[C@H](CO)[C@@H](O)[C@H](O)[C@H]2O)[C@@H]2C(C)CC(=O)[C@]12O (some centres not stated)
inactive: Potency [1] | Potency [2] | Potency [3]

COc1cc(C[C@@]2(O)CO[C@@H](c3ccc(O[C@@H]4O[C@H](CO)[C@@H](O)[C@H](O)[C@H]4O)c(OC)c3)[C@H]2CO)ccc1O
inactive: Potency [1] | Potency [2] | Potency [3]

CC1OC(O[C@@H]2[C@@H](O)[C@H](OC(=O)[C@]34CCC(C)(C)C[C@H]3C3=CCC5[C@@]6(C)CC[C@H](O[C@@H]7O[C@H](C(=O)O)[C@@H](O)[C@H](O[C@@H]8OC[C@@H](O)[C@H](O)[C@H]8O)[C@H]7O[C@@H]7O[C@H](CO)[C@H](O)[C@H](O)[C@H]7O)[C@@](C)(C=O)C6CC[C@@]5(C)[C@]3(C)C[C@H]4O)O[C@H](C)[C@@H]2OC2OC(C)C(OC3OCC(O)C(O)C3O)C(O)C2O)C(O)C(O)C1O (some centres not stated)
inactive: activity change, negative = inhibition [1] 3.33% [at 12.4 µM] | activity change, negative = viability loss [2] -4.28% [at 9.23 µM] | activity change, negative = cell killing [3] -13.7% [at 9.23 µM]

COc1cc(CCCO)ccc1O[C@@H]1O[C@H](CO)[C@@H](O)[C@H](O)[C@H]1O
inactive: Potency [1] | Potency [2] | Potency [3]

C[C@H]1CC[C@@]2(OC1)O[C@H]1CC3C4CC[C@H]5C[C@@H](O)CC[C@]5(C)C4CC(=O)[C@]3(C)[C@H]1[C@@H]2C (some centres not stated)
inactive: Potency [1] | Potency [2] | Potency [3]

COc1cc(/C=C/C(=O)O)ccc1O[C@@H]1O[C@H](CO)[C@@H](O)[C@H](O)[C@H]1O[C@@H]1OC[C@](O)(CO)[C@H]1O
inactive: Potency [1] | Potency [2] | Potency [3]

Cn1nccc1-c1ccccc1Oc1ccc(S(=O)(=O)Nc2nccs2)cc1C#N
inactive: Potency [1] | Potency [2] | Potency [3]

C=CC(C)(O)CC/C=C(\C)C(=O)O[C@@H]1[C@@H](O)[C@H](OC(C)(C=C)CC/C=C(\C)C(=O)O[C@@H]2O[C@H](CO)[C@@H](O)[C@H](O)[C@H]2O)O[C@H](CO)[C@H]1OC(=O)/C(C)=C/CCC(C)(O)C=C (some centres not stated)
inactive: Potency [1] | activity change, negative = viability loss [2] -6.17% [at 9.23 µM] | activity change, negative = cell killing [3] -2.41% [at 9.23 µM]

CC1(C)O[C@H]2CC(=O)OC[C@@]23C1=C(O)C(=O)[C@]1(C)C3CC[C@@]2(C)[C@H](c3ccoc3)OC(=O)[C@H]3O[C@]321 (some centres not stated)
inactive: Potency [1] | Potency [2] | Potency [3]

C[C@@H]1O[C@@H](OC2C(O[C@H]3[C@H](O[C@H]4CC[C@@]5(C)C(CC[C@]6(C)C5CC=C5C7CC(C)(C)CC(O)[C@]7(C)CC[C@]56C)C4(C)C)O[C@H](C(=O)O)[C@@H](O)[C@@H]3O)OC(CO)C(O)C2O)[C@H](O)[C@H](O)[C@H]1O (some centres not stated)
inactive: Potency [1] | activity change, negative = viability loss [2] 3.07% [at 9.23 µM] | outcome [3] inactive [at 9.23 µM]

CC1=CC(=O)[C@]2(O[C@@H]3O[C@@H](C)[C@H](O)[C@@H](O)[C@H]3O)C=CO[C@@H](O[C@@H]3O[C@H](CO)[C@@H](O)[C@H](O)[C@H]3O)[C@H]12
inactive: Potency [1] | Potency [2] | Potency [3]

CC(=O)OCC1OC(O[C@H]2CC[C@@]3(C)C(CC[C@]4(C)C3CC=C3[C@@H]5CC(C)(C)CC[C@]5(C(=O)O)CC[C@]34C)[C@]2(C)CO)C(O)C(O)C1OC1OC(C)C(O)C(OC2OCC(O)C(O)C2O)C1O (some centres not stated)
inactive: Potency [1] | activity change, negative = viability loss [2] -15.5% [at 9.23 µM] | activity change, negative = cell killing [3] -24% [at 9.23 µM]

O=C(/C=C/c1ccc(O)cc1)O[C@@H]1C[C@@](O)(C(=O)O)C[C@@H](O)[C@@H]1O
inactive: Potency [1] | Potency [2] | Potency [3]

C/C=C/C=C/C(O)=C1/C(=O)[C@]2(C)C(=O)[C@@](C)(O)[C@H]1[C@H]([C@@]1(C)OC(=O)C(C)=C1O)[C@H]2C(=O)CC/C=C/C
inactive: Potency [1] | Potency [2] | Potency [3]

CCC/C=C/C=C/C1CC(O)C(O)C(=O)C1CO (configuration not stated)
inactive: Potency [1] | Potency [2] | Potency [3]

CC1CCC2C(C(=O)O)=CC3(O)CC(C)(C)CC123 (configuration not stated)
inactive: Potency [1] | Potency [2] | Potency [3]

C=C1CCC(OC(C)=O)C2(C)CC3OC(=O)C(C)=C3CC12 (configuration not stated)
inactive: Potency [1] | Potency [2] | Potency [3]

C[C@@H]1C[C@H]2OC(=O)[C@@]3(C)CCC[C@](C)(C23)[C@@]1(O)CCC1=CC(=O)OC1O (some centres not stated)
inactive: Potency [1] | Potency [2] | Potency [3]

COc1cc(/C=C/C(=O)OC[C@H]2O[C@@H](OC3OC=C(C(=O)O)C4C(O)CC(C)(O)C34)[C@H](O)[C@@H](O)[C@@H]2O)cc(OC)c1O (some centres not stated)
inactive: Potency [1] | Potency [2] | Potency [3]

CC1(C)CC[C@]2(C(=O)O)CC[C@]3(C)C(=CCC4[C@@]5(C)C[C@@H](O)[C@H](O)[C@@](C)(CO)C5CC[C@]43C)C2C1 (some centres not stated)
inactive: Potency [1] | Potency [2] | Potency [3]

CC(=O)OC1(C)CC(O)C2(O)C=COC(OC3OC(CO)C(O)C(O)C3O)C12 (configuration not stated)
inactive: Potency [1] | Potency [2] | Potency [3]

CC(=O)OC1CC(=O)C2(C)C3CC4=C(OC(C)CC4=O)OC3(C)CCC2C1(C)C (configuration not stated)
inactive: Potency [1] | Potency [2] | Potency [3]

C=CCc1ccc(O[C@@H]2O[C@H](CO)[C@@H](O)[C@H](O)[C@H]2O)c(O[C@@H]2O[C@H](CO)[C@@H](O)[C@H](O)[C@H]2O)c1
inactive: Potency [1] | Potency [2] | Potency [3]

CC1(C(=O)O)CC[C@]2(C(=O)OC3OC(CO)C(O)C(O)C3O)CC[C@]3(C)C(=CCC4[C@@]5(C)CC[C@H](OC6OCC(O)C(O)C6OC6OC(CO)C(O)C(O)C6O)C(C)(C)C5CC[C@]43C)C2C1 (some centres not stated)
inactive: Potency [1] | activity change, negative = viability loss [2] -7.26% [at 9.23 µM] | activity change, negative = cell killing [3] -0.731% [at 9.23 µM]

C=C1C2CCC3C(CCC4[C@@]3(C)CCC[C@@]4(C)C(=O)O)(C2)[C@@H]1OC(=O)/C(C)=C\C (some centres not stated)
inactive: Potency [1] | Potency [2] | Potency [3]

O=C(Nc1ccn(Cc2c(F)cccc2C(F)(F)F)n1)c1c(F)cccc1F
inactive: Potency [1] | activity change, negative = viability loss [2] -7.96% [at 9.23 µM] | activity change, negative = cell killing [3] -25.3% [at 9.23 µM]

C[C@@H]1C(=O)O[C@H](C)[C@H]1C[C@@H](O)[C@](C)(O)[C@H]1CC[C@@]2(O)C3=CC(=O)[C@@H]4C[C@@H](O)[C@@H](O)C[C@]4(C)C3CC[C@]12C (some centres not stated)
inactive: Potency [1] | Potency [2] | Potency [3]

CC1(C)C2CC[C@]3(C)C(C(=O)C=C4[C@H]5C[C@@](C)(C(=O)O)CC[C@]5(C)CC[C@]43C)[C@@]2(C)CC[C@@H]1O (some centres not stated)
inactive: Potency [1] | Potency [2] | Potency [3]

OCC1=C[C@@H](O)[C@@H]2C=CO[C@@H](O[C@@H]3O[C@H](CO)[C@@H](O)[C@H](O)[C@H]3O)[C@H]12
inactive: Potency [1] | Potency [2] | Potency [3]

CC1(C)CC[C@]2(C(=O)OC3OC(CO)C(O)C(O)C3O)CC[C@]3(C)C(=CCC4[C@@]5(C)C[C@@H](O)[C@H](OC6OC(C(=O)O)C(O)C(O)C6O)C(C)(C)C5CC[C@]43C)[C@@H]2C1 (some centres not stated)
inactive: Potency [1] | activity change, negative = viability loss [2] -7.32% [at 9.23 µM] | activity change, negative = cell killing [3] -10.4% [at 9.23 µM]

COCc1c(O)c(C(=O)O)c(C)c2c1OC(=O)c1c(C)cc(O)c(CO)c1O2
inactive: Potency [1] | Potency [2] | Potency [3]

CC(C)=CCC[C@@](C)(O)[C@H]1CC[C@]2(C)[C@@H]1[C@H](O)CC1[C@@]3(C)CC[C@H](O[C@@H]4O[C@H](CO)[C@@H](O)[C@H](O)[C@H]4O[C@@H]4O[C@H](CO)[C@@H](O)[C@H](O)[C@H]4O)C(C)(C)[C@@H]3CC[C@]12C (some centres not stated)
inactive: Potency [1] | Potency [2] | Potency [3]

CC1=CC[C@@]2(C)CC[C@@](O)(C(C)C)[C@@H]2[C@@H](O)C1
inactive: Potency [1] | Potency [2] | Potency [3]

COC(=O)c1ccc(OC)cc1O[C@@H]1O[C@H](CO[C@@H]2OC[C@@H](O)[C@H](O)[C@H]2O)[C@@H](O)[C@H](O)[C@H]1O
inactive: Potency [1] | Potency [2] | Potency [3]

C[C@@H]1O[C@@H](O[C@H]2[C@H](O)[C@@H](O)[C@H](OC[C@H]3O[C@@H](OC(=O)[C@]45CCC(C)(C)C[C@H]4C4=CCC6[C@@]7(C)C[C@@H](O)[C@H](O)[C@@](C)(CO)C7[C@H](O)C[C@@]6(C)[C@]4(C)CC5)[C@H](O)[C@@H](O)[C@@H]3O)O[C@@H]2CO)[C@H](O)[C@H](O)[C@H]1O (some centres not stated)
inactive: Potency [1] | outcome [2] inactive [at 9.23 µM] | activity change, negative = cell killing [3] 0.947% [at 9.23 µM]

COc1c(O)cc2c(c1O)C(=O)O[C@H](C)[C@H]2O
inactive: Potency [1] | Potency [2] | Potency [3]

C[C@H](/C=C/[C@@]1(O)[C@H](C)CC(=O)CC1(C)C)O[C@@H]1O[C@H](CO[C@@H]2OC[C@@H](O)[C@H](O)[C@H]2O)[C@@H](O)[C@H](O)[C@H]1O
inactive: Potency [1] | Potency [2] | Potency [3]

O=C(Cc1ccc(Cl)cc1)Nc1cnccc1C(=O)O
inactive: Potency [1] | Potency [2] | Potency [3]

CC(=O)O[C@@]1(C)[C@@H]2CC(=C(C)C)C(=O)C[C@@]2(C)CC[C@H]1OC(=O)C1(C)OC1C (some centres not stated)
inactive: Potency [1] | Potency [2] | Potency [3]
